# Experimental data taken from PubChem BioAssay.
# “And” between values parts separate entries of the source, which are not always exact repeats. Equal values may be shown once.
# Test system: Wnt5a (protein binding on small-molecule microarray)
# Test: Wnt5a binders on small-molecule microarray, primary screen, biophysical, 635/667 nm fluorescence (AID 1142);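 further: fluorescence read at 667 nm with signal to noise per printed feature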
# Details: 635 nm fluorescence, higher = more signal
row,SMILES,composite z-score
1,CC(CO)N1C(=O)[C@@H]2C3C(=O)OCCC=C[C@H]3OC23C=CCN(c2ccc(Cl)cc2)C(=O)[C@@H]13 (some centres not stated),-0.396 and -0.34
2,CCOC(=O)NN=C1C[C@@H](O)[C@@H](O)[C@@H]2[C@@H]3C(=O)N(Cc4ccc5c(c4)OCO5)C(=O)[C@@H]3CC[C@@H]12,-0.0968
3,C=CCN(C(=O)C(c1cccs1)N(C(=O)/C=C\C(=O)O)c1ccc(CCO)cc1)C(C)(C)C (configuration not stated),-0.156 and -1.27
4,C=CCN(C(=O)C(c1cccs1)N(C(=O)/C=C\C(=O)O)c1c(Cl)cccc1CO)C(C)(C)C (configuration not stated),-1.15 and -1.26
5,C=CCN(CCCCC)C(=O)C1N(c2c(Cl)cccc2CO)C(=O)C2C(C(=O)O)C3C=CC21O3 (configuration not stated),-0.65 and -1.3
6,C=CCN(CCCC)C(=O)C(c1cccs1)N(CCOCCO)C(=O)/C=C\C(=O)O (configuration not stated),-0.582 and -0.146
7,CCCCCN1CC=CC23O[C@@H]4C=CCCOC(=O)C4[C@H]2C(=O)N(C(C)CO)[C@@H]3C1=O (some centres not stated),-0.226 and -0.744
8,COC(=O)[C@H](C)NC(=O)CCC1CC(OC(=O)NCCc2ccc(F)cc2)CC2(CCCC(COC(=O)NCCCN3CCCC3=O)O2)O1 (some centres not stated),0.29
9,COC(=O)C1=C(C)N(Cc2ccccc2)C2=C(C(C)=O)C[C@@](O)(C(=O)OC)C(=O)N2[C@@H]1c1ccccc1,0.491 and 0.0879
10,C=CCN(CCCCC)C(=O)C(c1cccs1)N(C(=O)/C=C\C(=O)O)c1c(Cl)cccc1CO (configuration not stated),-0.473 and -1.02
11,CC(C)CON=C1C[C@@H](O)[C@@H](O)[C@@H]2[C@@H]3C(=O)N(c4cccc(Oc5ccccc5)c4)C(=O)[C@@H]3CC[C@H]12,0.738
12,C=CCN(C(=O)C(c1cccs1)N(C(=O)/C=C\C(=O)O)C(C)(C)CO)c1ccc(OC)cc1 (configuration not stated),-0.0325 and -0.446
